# Assay results: the supplement of paper PMC12636033
# ± gives the standard deviation of the averaged measurements. Over roughly 33,000 sequences, “E-score (rank enrichment, -0.5 to 0.5)” has its median near -0.0075; the highest 2% begin near 0.23. For the sample, the highest values were picked, then their nearest neighbours and some sequences at random.
# System: WT Max(13-93) synthetic (M65Nle)
# Assay: PBM 8-mer E-score (E-score (rank enrichment, -0.5 to 0.5)); higher = stronger preferential binding
# Procedure: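 Protein binding microarray (universal PBM chip covering all 10-mers in fixed probe flanks) with chemically synthesized human Max(13-93) bHLH-LZ analogs (not full-length Max) bearing noncanonical residues (hArg, Tha, Aib, Nle at 65) and aromatic Cys staples. Read-out per 8-mer (and its reverse complement): E-score (rank-based enrichment, -0.5 to 0.5) and Z-score of median probe intensity.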
row,Sequence,PBM 8-mer E-score
1,CATAACAA,0.251 ± 0.042
2,AATGCAAA,0.143 ± 0.091
3,AGATTTAC,0.119 ± 0.041
4,ATACGTGA,-0.00216 ± 0.0077
5,CACGCCTG,0.0753 ± 0.081
6,CACATTCA,0.111 ± 0.11
7,AGGCACAC,-0.00413 ± 0.014
8,CATAATAA,0.114 ± 0.18
9,CCATTGGG,-0.154 ± 0.1
10,GAATATAA,0.179 ± 0.022
11,ATTGTAGA,0.302 ± 0.0094
12,GTTCGGGA,-0.13 ± 0.11
13,GACGAACA,0.0177 ± 0.055
14,CAAATAGC,0.0495 ± 0.0037
15,ATAACTAC,0.239 ± 0.077
16,GTCATGTA,0.0154 ± 0.027
17,CATGCTCG,0.188 ± 0.038
18,ACTGCGCT,0.0213 ± 0.097
19,GCGTTCGA,-0.0763 ± 0.0099
20,CACATGGG,0.276 ± 0.0049
21,CGTGGCAC,0.251 ± 0.063
22,CAACAACA,0.237 ± 0.027

row,Sequence,PBM 8-mer E-score
1,AAGGCGAT,0.0502 ± 0.11
2,CTGATCCA,0.0725 ± 0.042
3,GACCGATA,-0.0238 ± 0.067
4,AAGCTCAT,-0.131 ± 0.098
5,CTACGTGA,-0.0378 ± 0.094
6,ACGCGCGC,0.0593 ± 0.05
7,ATCTTGGA,-0.118 ± 0.068
8,ACGTGGAC,0.331 ± 0.0084
9,CATAAGCG,-0.0132 ± 0.16
10,CCTAATAA,0.166 ± 0.01
11,GCTCCTTA,-0.0526 ± 0.048
12,AAATCCAC,0.116 ± 0.058
13,GATACCAC,0.0906 ± 0.0058
14,CCATACAG,-0.026 ± 0.18
15,GTTTTGTA,0.248 ± 0.031
16,AGCTCAAA,-0.101 ± 0.07
17,ACGAGTCG,-0.0792 ± 0.021
18,CCCTATCA,0.0698 ± 0.034
19,ACATACAG,0.219 ± 0.059
20,AAACGCGT,0.0714 ± 0.1
21,ACGTGCTA,0.311 ± 0.019
22,CTTTGAAA,0.0996 ± 0.023

row,Sequence,PBM 8-mer E-score
1,ACCATTCA,0.233 ± 0.0053
2,CGTGAGCA,-0.0547 ± 0.079
3,CGATTTCC,-0.13 ± 0.008
4,GTATTAGA,0.223 ± 0.014
5,ACCACATG,0.404 ± 0.012
6,AGGTGACC,-0.1467 ± 0.00024
7,GTTAACAA,0.138 ± 0.024
8,AAGCTCTG,-0.144 ± 0.028
9,AGGCCTGG,-0.294 ± 0.061
10,GTATGTGA,-0.0439 ± 0.13
11,ACCTTTTA,0.027 ± 0.18
12,AAACAAAA,0.284 ± 0.023
13,ACATAAAT,0.249 ± 0.026
14,TACATGTA,0.308 ± 0.042
15,AATACAAG,0.148 ± 0.0056
16,CACACGAA,0.272 ± 0.054
17,ACTTGGCT,-0.128 ± 0.062
18,GGGGGCTA,-0.0501 ± 0.18
19,CTATATTA,0.221 ± 0.015
20,ACGTGCTC,0.298 ± 0.013
21,CCCGGAAG,-0.252 ± 0.034
22,AAATACGC,0.237 ± 0.027

row,Sequence,PBM 8-mer E-score
1,GGACGTGA,-0.0819 ± 0.01
2,CTAACACA,0.121 ± 0.13
3,ACACGCGT,0.325 ± 0.013
4,ATCGTCTC,-0.00218 ± 0.023
5,CGCTCCAG,-0.224 ± 0.12
6,AGCATTAA,0.173 ± 0.078
7,ATTTCTAA,-0.0149 ± 0.032
8,CATATGCC,0.118 ± 0.036
9,AGTATTTA,0.186 ± 0.058
10,GGAGGGTA,0.0987 ± 0.018
11,ACGTGAGA,0.208 ± 0.0048
12,ACACACGC,0.208 ± 0.02
13,GTCGGTCA,-0.151 ± 0.14
14,ACGTGCGC,0.279 ± 0.03
15,ATATATAA,0.246 ± 0.086
16,TGTGGTAA,0.0282 ± 0.15
17,ACCATGGT,-0.00014 ± 0.21
18,AAAGGCAA,0.225 ± 0.019
19,AGCCGCTC,-0.0773 ± 0.005
20,CCTTTCAC,0.0141 ± 0.092
